# According to PubChem BioAssay AID743398 (Broad Institute, 2014):
# In all, about 300,000 compounds went through this assay and about 3,600 (1.2%) were called active. The list comes from a sample in which actives are over-represented; it also holds similar structures and randomly drawn compounds. A number with no mark means an inactive call. No stated cut-off is given here; in the data, active means activation above about 30% (passing the limit was not always enough); inconclusive means no clear call, values can overlap the other calls. Where a SMILES comes first, the peptide text is derived from it. [ ]: non-standard residue; d: D form. The star is where a group is joined. PhAc = O=C(Cc1ccccc1)*
# Assay: activation of beta-catenin signaling reporter – cell-based, plate reader, single point, primary screen (AID 743398);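 further: 0% = neutral control wells and 100% = positive control wells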
# Details: Wnt/beta-catenin reporter cell assay, activator, at 9.35 µM, stronger effect = higher value
row,Compound,activation
1,CC(C)c1cccc(-c2csc(C(O)c3ccccc3)n2)c1 (stereo not given),1.98%
2,CCCCCCCCN1C(=O)[C@@H](CC(=O)N2CCN(C(=O)OCC)CC2)C[C@@]2(C(=O)OC)C1=C[C@H](C1CCCC1)O[C@@H]2C,-4.17%
3,CCOC(=O)c1ccc(-c2ccc3ncnc(N(C)Cc4sccc4C)c3c2)o1,7.57%
4,Cc1ccc(NC(=O)Nc2ccccc2)c(Br)c1,50.8% (active)
5,Cc1nonc1NC(=O)c1oc2ccccc2c1C,8.7%
6,CCc1nc2c(OCc3ccc(C(F)(F)F)cc3)cccn2c1N(C)C(=O)CC(C)C,-1.72%
7,Cc1ccc(-n2c(C)cc(/C=C(\C#N)C(=O)NCC3CCCO3)c2C)cc1 (stereo not given),38.2% (active)
8,Brc1ccc2nc(N3CCCC3)sc2c1,43.7% (active)
9,COCc1cc(N2CCN(C(=O)OC(C)(C)C)C[C@@H]2C)ccc1N1CCN(Cc2ccccc2)[C@H](C)C1,-6.08%
10,CCNC(=O)C1(C)CCCN1C(=O)c1ccc(N(C)C)cc1 (stereo not given),-4.12%
11,CC(=O)c1cnc(-c2ccccc2)s1,2.94%
12,COCc1cc(=O)n2[nH]c(C)c(-c3ccccc3)c2n1,47.6% (active)
13,c1ccc2c(c1)nnn2-c1ccncc1,-1.47%
14,CC(C)(C)S(=O)N1Cc2cc(C(=O)NCCCN3CCOCC3)nc(-c3cccc(-c4cc5ccccc5o4)c3)c2[C@H]1CCO (stereo not given in full),-3.72%
15,CCOc1ccc2nc(N3CCCN(C(=O)Nc4ccccc4C)CC3)c(C#N)cc2c1,-1.99%
16,Cc1ccc(-c2cnc(C(O)c3cc(Cl)cc(Cl)c3)[nH]2)cc1 (stereo not given),-5.54%
17,O=C(/C(=C/c1cccc(Cl)c1)c1nc2ccccc2[nH]1)c1ccccc1,27.7%
18,O=C(Nc1nnc(C2CC2)s1)c1ccccn1,3.38%
19,COC(=O)[C@]12C[C@H](CC(=O)NCc3ccccc3)C(=O)N(CCC3=CCCCC3)C1=C[C@H](C(C)(C)C)O[C@@H]2C,-7.29%
20,Cn1cccc1C(=O)NNC(=O)COc1ccc(Br)cc1,3.43%
21,COC(=O)c1ccc(NC(=O)c2ccco2)cc1,58% (active)
22,O=c1cc(Cn2nnc(-c3ccc(Cl)cc3)n2)nc2sccn12,3.21%
23,N/C(=N\OC(=O)Cc1ccc([N+](=O)[O-])cc1)c1ccccn1,1.55%

row,Compound,activation
1,COCCCn1c(C(=O)NC2CCCCC2)cc2c(=O)n3cccc(C)c3nc21,-1.3%
2,CCN1CCCC1CNC(=O)c1ccc2c(c1)NC(=O)/C(=C\c1ccccc1F)S2 (stereo not given),-0.637%
3,Cc1ccc(S(=O)(=O)NCCC(=O)Nc2cccc(S(N)(=O)=O)c2)cc1C,-1.96%
4,O=[N+]([O-])c1ccc(CN2CC(N3CCC(c4ccccc4)CC3)CS2(=O)=O)cc1 (stereo not given),-1.72%
5,Cc1ccccc1S(=O)(=O)N1[C@@H](c2cccc(Cl)c2)C(C(=O)OC(C)(C)C)=CC[C@H]1c1ccc(Cl)cc1,-9.66%
6,COc1cccc(OCC(=O)NCCS(=O)(=O)N2CCN(c3ccccc3)CC2)c1,-0.863%
7,Cc1c(NC(=O)Nc2ccccc2)cccc1[N+](=O)[O-],1.75%
8,CCc1ccccc1NC(=O)CN1CCN(C(=O)c2cc(C3CC3)nn2-c2ccccc2)CC1,-4.73%
9,COc1ccc(CCNC(=O)CSc2nc(-c3ccc(OC)c(OC)c3)ccc2C#N)cc1,-3.46%
10,C=CCNC(=O)c1ccc2c3n(nc2c1)-c1ccc(C)cc1CO3,38.9% (active)
11,COc1cccc(OCC(=O)Nc2ccccc2C(N)=O)c1,39.1% (active)
12,CCOc1cccc(/C=C/c2ccc3ccccc3n2)c1OC(C)=O,7.85%
13,Cc1ccc(S(=O)(=O)N2C[C@]3(O)C[C@@H]4C(=O)N(c5ccccc5)C(=O)[C@@H]4C[C@]3(OC(=O)NC3CC3)C2)cc1,-1.31%
14,Cc1nc2ccc(NC(=O)C3CCCCC3)cc2s1,15.2%
15,Cn1c(=NC(=O)c2cnccn2)sc2ccccc21,40.5% (active)
16,CC1(C(=O)Nc2cccnc2)Cc2c(-c3ccccc3)ccnc2O1 (stereo not given),-1.45%
17,Cc1cccc(C(=O)C(O)(c2ccccc2)C2CCCCC2=O)c1 (stereo not given),-5.91%
18,COc1ccccc1-c1ccc([C@@H]2C[C@H]3[C@H](CON3C)CN2S(=O)(=O)c2cc(Cl)cc(Cl)c2)cc1,-3.43%
19,CCOc1ccc2nc(NC(=O)c3cc([N+](=O)[O-])ccc3N3CCOCC3)sc2c1,-0.111%
20,COC(=O)[C@]12C[C@H](CC(=O)N3CCN(C(=O)C4CC4)CC3)C(=O)N(Cc3ccc4c(c3)OCO4)C1=C[C@H](C(C)(C)C)O[C@@H]2C,-4.23%
21,Cn1c(NC(=O)c2ccccc2)nc2ccccc21,19.2%
22,CCN(CC)CCN(C)C(c1ccnc2ccccc12)c1nnnn1-c1ccc2c(c1)OCCO2 (stereo not given),-2.38%
23,O=[N+]([O-])c1cc(Br)c(O)c(/C=N/Nc2nc3ccccc3s2)c1,8.44%

row,Compound,activation
1,O=C1N/C(=N\N=C\c2ccco2)SC1Cc1ccc(F)cc1 (stereo not given),1.16%
2,CCC(CC)C(C(=O)NC1CCCC1)N1CCN(c2cc(C)nc3ccccc23)CC1 (stereo not given),-1.19%
3,COc1ccccc1N1CCN(/N=C/c2ccc(O)cc2O)CC1,37.4% (active)
4,CSCCC(C(=O)NC(C)(C)C)n1c(-c2ccccc2)nc2ccccc21 (stereo not given),2.95%
5,CN(C)C(=O)c1ccc(NC(=O)COC(=O)c2cc3c(s2)CCCCC3)cc1,0.414%
6,COC(=O)C1=C(C)N(Cc2ccccc2C(F)(F)F)C(=NCC2CC2)NC1c1cccc(Cl)c1 (stereo not given),-1.87%
7,C=CCN=C1NC(c2ccccc2)C(C(=O)OC)=C(C)N1Cc1ccc(C(F)(F)F)cc1 (stereo not given),-8.4%
8,COC(=O)[C@]12C[C@H](CC(=O)NCc3ccc(OC)c(OC)c3)C(=O)N(Cc3ccccc3)C1=C[C@H](C(C)C)O[C@@H]2C1CC1,-0.346%
9,COC(=O)c1cc2c(c3c4cc(F)ccc4n(S(=O)(=O)c4ccccc4)c13)C(=O)N(Cc1ccccc1OC)C2,-6.32%
10,CC1Cc2ccccc2N1CC(=O)Nc1ccc(S(N)(=O)=O)cc1 (stereo not given),39% (active)
11,COc1cccc(NC(=O)C2(C)CCN2C(=O)CCC2CCCC2)c1 (stereo not given),-2.67%
12,COc1cc2ccccc2cc1C(=O)Nc1ccccc1C,38.1% (active)
13,Cc1ccc(S(=O)(=O)N(CCc2ccccc2)c2ccc3c(c2)C2CC3CCN2C(=O)OCc2ccccc2)cc1 (stereo not given),-4.45%
14,CCOc1ccc2cc(C#N)c(SCC(=O)OC)nc2c1,86% (active)
15,Cc1cc2nc(-c3ccc(F)cc3)c(Cc3ccsc3)n2c(C)c1Br,-0.642%
16,CCOC(=O)[C@]12CCCC=C1N(Cc1cccc3ccccc13)C(=O)[C@H](CC(=O)NCC13CC4CC(CC(C4)C1)C3)C2,-3.35%
17,CCN(CC)C(=O)c1sc2nc(-c3ccccc3)ccc2c1N,10.1%
18,CCOC(=O)c1sc(NC(=O)COc2ncnc3ccccc23)c(C(=O)OCC)c1C,-6.66%
19,COc1cccc(-c2nc3nc(C)cc(C)n3c2NC2CCCCC2)c1,5.8%
20,CC(C)C[C@@H](NC(=O)[C@H]1CCCN1C(=O)Cc1ccccc1)C(N)=O (PhAc-[dP]-[dL]-NH2),0.192%
21,COCC1CCCCN1C(=O)c1cc(COc2ccc(C)c(C)c2)on1 (stereo not given),28.7%
22,COC(=O)c1c(-c2ccc(OC)cc2)c2c(c3c4cc(OC)ccc4n(S(=O)(=O)c4ccc(F)cc4)c13)C(=O)N(C)C2,-8.37%
23,CCc1nc2ccc(C(=O)Nc3ccc(OC)c(OC)c3)cn2c1N(C)C(=O)c1cccc(OC)c1,-0.76%

row,Compound,activation
1,Cc1ccc(-c2nc3c(Cl)cc(C(F)(F)F)cn3c2Cc2cccc(Cl)c2)cc1,-3.09%
2,COCCNC(=O)c1ccc2nc(Cc3ccc(OC)c(OC)c3)oc2c1,1.55%
3,O=C(C(=O)N1CCC(CNC(=O)c2cccnc2Cl)CC1)c1cccs1,2.94%
4,COC(=O)[C@]1(Cc2ccccc2)NC=C(C(=O)c2ccccc2)[C@@H]1c1cccc(OC)c1,2.93%
5,Cc1cccc2c1N(CC(=O)OC(C)C)C(=O)C2=O,-1.39%
6,CCOC(=O)C1=C(CC)Nc2ccccc2N=C1N,38.3% (active)
7,Cc1ccc(NC(=O)c2c(NC(=O)CCC(=O)O)sc3c2CCCCC3)cc1,29.5%
8,Cc1ccc2nc(N3CCN(C(=O)c4ccco4)CC3)sc2c1,40% (active)
9,CCOC(=O)c1cn[nH]c1NC(=S)Nc1ccccc1,48.2% (active)
10,COc1ccc(/C=N/NS(=O)(=O)c2ccc(NC(C)=O)cc2)cc1,0.428%
11,CCOC(=O)C1CCCN(C(=O)c2cc(-c3cccs3)oc2C)CC1 (stereo not given),-1.53%
12,COc1ccccc1N(C(=O)Cn1nnc2ccccc21)C(C(=O)NCc1ccco1)c1ccc(C)o1 (stereo not given),-2.2%
13,O=C(NC1CCCCC1)c1cc(C2CC2)on1,24.8%
14,Brc1ccc(C2CC(c3ccccc3)=Nc3ccccc3N2)cc1 (stereo not given),63.6% (active)
15,O=C1/C(=C/c2cccs2)CCc2ccccc21,24.6%
16,O=C(Nc1ccccc1)c1ccc2c(c1)OCCCO2,19.2%
17,CC(C)(C)CC(=O)Nc1nc(C(N)Cc2ccc(C(F)(F)F)cc2)cs1 (stereo not given),-3.02%
18,CC(NC(=O)CSc1nc2c(cc1C#N)CN(C)CC2)c1ccccc1 (stereo not given),-0.152%
19,CN=c1scc(-c2cc(OC)ccc2OC)n1/N=C/c1c(C)[nH]c2ccccc12,68.5% (active)
20,CN1C(=O)C2CC(O)C(SC3CC4C(=O)N(C)C(=O)C4CC3O)CC2C1=O (stereo not given),-1.16%
21,COC(=O)[C@@]12C[C@@H](CC(=O)N3CCC(c4ccccc4)CC3)C(=O)N(Cc3ccccc3)C1=CCC(C)(C)C2,-3.58%
